# KCNQ2 inh – rat KCNQ2 potassium channel inhibitors, primary screen, cell-based, CHO-K1, FluxOR thallium flux, B-score; 20 min; active compounds read low; AID 2156, 2009; 310,000 compounds, 1.1% hits; Potassium voltage-gated channel subfamily KQT member 2 (Rattus norvegicus), O88943; B-score at 10 µM;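 active means fluorescence ratio B-score at most minus 3 library SDs, with starting brightness B-score within 2 library SDs, cut at about -5.5 in these data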
# Target sequence (O88943 whole entry, looked up): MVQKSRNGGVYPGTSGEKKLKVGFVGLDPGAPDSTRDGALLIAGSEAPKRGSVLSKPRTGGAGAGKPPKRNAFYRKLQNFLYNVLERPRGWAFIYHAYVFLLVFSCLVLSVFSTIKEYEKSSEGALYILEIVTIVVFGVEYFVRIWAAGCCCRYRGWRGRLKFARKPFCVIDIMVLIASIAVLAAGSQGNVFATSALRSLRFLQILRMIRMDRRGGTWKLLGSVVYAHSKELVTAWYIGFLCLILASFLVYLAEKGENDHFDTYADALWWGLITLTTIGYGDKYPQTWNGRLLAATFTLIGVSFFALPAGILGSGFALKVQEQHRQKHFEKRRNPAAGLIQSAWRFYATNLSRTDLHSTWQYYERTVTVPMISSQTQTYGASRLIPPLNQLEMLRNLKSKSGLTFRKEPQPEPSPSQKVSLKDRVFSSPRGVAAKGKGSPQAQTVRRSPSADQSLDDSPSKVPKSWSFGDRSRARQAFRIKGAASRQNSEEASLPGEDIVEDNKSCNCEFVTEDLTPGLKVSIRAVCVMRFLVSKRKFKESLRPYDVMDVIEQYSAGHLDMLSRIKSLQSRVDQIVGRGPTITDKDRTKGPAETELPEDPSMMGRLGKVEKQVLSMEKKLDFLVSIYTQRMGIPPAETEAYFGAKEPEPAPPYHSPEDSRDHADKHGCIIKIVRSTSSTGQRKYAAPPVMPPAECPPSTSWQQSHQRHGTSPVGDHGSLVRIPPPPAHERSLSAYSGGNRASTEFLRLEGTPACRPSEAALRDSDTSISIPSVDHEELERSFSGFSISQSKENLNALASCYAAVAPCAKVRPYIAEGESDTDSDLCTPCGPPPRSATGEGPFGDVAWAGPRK
# KCNQ2 enhance – potentiators of rat KCNQ2 potassium channel; B-score at 10 µM; Potassium voltage-gated channel subfamily KQT member 2 (Rattus norvegicus), O88943; CHO-K1 KCNQ2, FluxOR thallium flux fluorescence; active compounds read high; AID 2239, 2010; 310,000 compounds, 0.54% hits;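 active means fluorescence ratio B-score at least 3 SD of library B-scores, with initial fluorescence B-score within 3 of them, cut at about 5.3 in these data; same plate scores as AID 2156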;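 further: B-score of peak minus minimum over baseline fluorescence ratio after K+ and Tl+ stimulus; positive B-score means potentiation of KCNQ2 with more thallium influx and brighter signal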
# Active calls of the source: *; i = inactive; / = no result shown. This is a sample that favours compounds with a hit; in the whole collection about 1.6% have one here.
SMILES,KCNQ2 inh,KCNQ2 enhance
COc1ccc(C(=O)Nc2sc(C)c(-c3ccccc3)c2C#N)cc1OC,-6.4*,-6.4
CCc1noc(C)c1C(=O)N1CCCSC1=Nc1ccccc1Cl,i,/
CC(C)Cc1nc(N2CCN(C(=O)c3ccco3)CC2)c(C#N)c2c1CCC2,i,/
CC(C)Cc1ccc(CN2CCCC(NC(=O)c3ccnn3C)C2)cc1 (configuration not stated),i,/
Cc1cc(S(=O)(=O)N2CCOCC2)ccc1NC(=O)c1ccc(F)cc1,i,/
CNc1ccc(C(=O)N2CCN(S(=O)(=O)c3ccc4c(c3)OCCCO4)CC2)cc1[N+](=O)[O-],i,1.1
COc1cccc(-c2nn(-c3ccccc3)cc2C(=O)O)c1,i,0.55
CCC(=O)N1c2ccc(C)cc2C2=NNC(=S)NC21O (configuration not stated),i,1.9
Cc1ccc(C2(CCNC(C)c3cccs3)CCOC(C(C)C)C2)cc1 (configuration not stated),i,/
Cc1ccc(-c2cc(C(=O)Nc3nccs3)c3ccccc3n2)o1,-5.7*,-5.7
COc1ccccc1N1CCN(C(=O)C(C)N(c2ccccc2)S(C)(=O)=O)CC1 (configuration not stated),-5.7*,-5.7
Cc1cc(C)c2nc(N3CCC(C(=O)NCCCN4CCCCC4)CC3)sc2c1,-6.5*,-6.5
O=C(/C=C/Nc1ccc(S(=O)(=O)Nc2ncccn2)cc1)c1ccc2ccccc2c1,i,0.5
CC1CCCN(C(=O)c2ccc(-c3ccccc3Cl)o2)C1 (configuration not stated),-7.4*,-7.4
Cc1ccc(SCc2nc(N)nc(Nc3ccccc3C)n2)c(C)c1,i,2.7
COC(=O)c1ccc(COC(=O)c2ccc(N(C)C)cc2)cc1,i,/
C=CCN(c1nc(C)cc(OC)n1)S(=O)(=O)c1ccc(C)cc1,i,/
O=C(O)Cc1ccc(O)c(O)c1,i,/
CCCN(CC(=O)Nc1ccccc1C)C(=O)CCl,i,1.2
O=C(NCC1CCCO1)c1cc(Br)c(Br)s1 (configuration not stated),i,0.95
Cc1ccc2nc(N/N=C/c3ccccc3C#N)nc(-c3ccccc3)c2c1,-6*,-6
O=C(COc1cccc(Br)c1)NN=C1c2ccccc2-c2ccccc21,i,/
NC(=S)Nc1cccc2[nH]ccc12,i,0.01
CCSc1nnc(NC(=O)CC)s1,i,0.02
Cc1ccc(-n2ccnc(SCC(=O)NC3CCCCC3)c2=O)cc1F,i,0.49
SMILES,KCNQ2 inh,KCNQ2 enhance
Cc1nc(N)sc1-c1csc(Nc2ccccn2)n1,i,6.8*
CC(=O)Nc1ccc(NC(=O)CSc2nc(N)c(NC(=O)c3ccccc3F)c(=O)[nH]2)cc1,i,/
O=C(NNc1cccc([N+](=O)[O-])c1)/C(=C\c1cccnc1)NC(=O)c1ccccc1,i,0.64
Cc1c(Cl)ccc2c(C(=O)Nc3cc(C(C)(C)C)on3)cc(-c3ccccn3)nc12,-5.9*,-5.9
C=CCn1c(SCC(=O)Nc2ccccc2)nc2scc(-c3cccs3)c2c1=O,i,/
COc1cccc(C(c2nnnn2Cc2ccco2)N2CCN(c3cccc(C)c3C)CC2)c1OC (configuration not stated),-6.2*,-6.2
O=C(NC1CCCCC1)c1cc(-c2ccccc2O)on1,i,/
CC(C)N(C)S(=O)(=O)c1ccc(NC(=O)CSC(=S)N2CCCC2)cc1,i,1.3
Cc1cc(Nc2cccc([N+](=O)[O-])c2)c2cccc(C)c2n1,i,/
COc1ccc(S(=O)(=O)N/N=C(/C)c2ccncc2)c(OC)c1,i,/
C=CCc1cc(/C=C2/NC(=O)N(CC(=O)OC)C2=O)cc(OC)c1O,i,2
Cc1ccc(-n2ncc(C(=O)Nc3cc(Cl)ccc3Cl)c2C2CCNCC2)cc1,i,/
O=C(O)CN1CCCC1=Nc1ccccc1,i,/
CC(=O)c1ccc(NS(=O)(=O)c2cccc(C(=O)Nc3ccccc3C(=O)O)c2)cc1,i,/
COc1ccccc1N1CCN(/N=C/c2cccc(OC)c2OC)CC1,-7.3*,-7.3
O=C(CC1OC(=O)c2ccccc21)Nc1cc(Cl)ccc1N1CCCC1 (configuration not stated),i,0.63
CC1=NN(C(=O)c2ccc(Br)cc2)C(O)(C(F)(F)OC(F)(F)F)C1 (configuration not stated),i,5.7*
O=C(CNc1cc(S(=O)(=O)N2CCOCC2)ccc1NCC1CCCO1)Nc1cccc(F)c1 (configuration not stated),i,0.41
CC(C)(C)N(Cc1ccccc1)C(=O)COc1cccnc1[N+](=O)[O-],i,/
C=CCn1c(COc2ccccc2)nnc1SC(C)C(=O)N/N=C/c1cc(Cl)ccc1O (configuration not stated),-7.6*,-7.6
CCOc1ccccc1N(C)C(=O)c1ccc2c(=O)n3c(nc2c1)CCCCC3,i,/
COC(=O)c1ccc(Oc2nc(NC(C)C)nc(NC(C)C)n2)cc1,i,/
Cc1cc(SCC(=O)c2ccc(O)c(O)c2)n2nc(C)c(-c3ccccc3)c2n1,i,2
CS(=O)(=O)N(CC(=O)N1CCN(C(c2ccccc2)c2ccccc2)CC1)C1CCCCC1,i,2.1
O=C(N/N=C/c1ccccn1)NC12CC3CC(CC(C3)C1)C2,i,/
SMILES,KCNQ2 inh,KCNQ2 enhance
Cc1cc(N2CCOCC2)ccc1/C=C\[N+](=O)[O-],-7.1*,-7.1
COc1cccc(C2c3[nH]c4ccccc4c3C[C@H]3C(=O)N(C4CC4)CC(=O)N23)c1 (some centres not stated),i,/
CCn1cc(C2=NC(C)CO2)c2ccccc21 (configuration not stated),i,0.41
C/C(=N\NC(=O)Cc1csc(N2CCOCC2)n1)c1ccc(Cl)c(Cl)c1,i,/
Cc1ccc(CN2CCc3c(OCC(=O)Nc4cccc(C)c4C)cccc3C2=O)cc1,-7.2*,-7.2
CN(C)c1ccc(S(=O)(=O)N(C)C)cc1NC(=O)Cc1cccc2ccccc12,-7.5*,-7.5
O=C(CSc1nnc(NC(=O)C2CC2)s1)Nc1ccc(F)cc1F,i,/
COc1ccccc1-c1nc2ccc(Cl)cc2c(=O)n1O,i,1.7
Cc1cc(C(=O)Nc2cccc(C)c2C)c2ccccc2n1,-5.8*,-5.8
CC(=O)N1CCN(S(=O)(=O)c2cccc(C(=O)NCCC3=CCCCC3)c2)CC1,i,/
CN(C(=O)COC(=O)c1ccccc1Cc1ccccc1)C1CCS(=O)(=O)C1 (configuration not stated),i,0.21
O=C(NCCC(=O)N1CCCCCCC1)c1ccc(Cl)cc1,i,/
O=C(CSC1=NS(=O)(=O)c2ccccc21)Nc1ccccc1,-6.4*,-6.4
Cc1ccccc1NC(=O)C1C2/C=C\CCCCC21 (configuration not stated),i,5.4*
CN=C(C)/C(C(=O)OC)=C(/O)c1ccc(Cl)cc1Cl,i,/
Cc1c(O)nc(SCC(=O)Nc2ccc3c4c(cccc24)CC3)n(-c2ccccc2)c1=O,i,12*
Cc1ccc(S(=O)(=O)NCCC(=O)Nc2ccc(C)cc2C(=O)c2ccccc2)cc1,i,5.4*
O=c1c(Cc2c(F)cccc2Cl)c(O)ccn1CCCn1ccnc1,i,/
CCOCCCN1CC(=O)N2[C@@H](Cc3c([nH]c4ccccc34)C2(C)C)C1=O,i,1.9
CCc1nc(CNC(=O)C2CCC(=O)N(Cc3cccc(OC)c3)C2)no1 (configuration not stated),i,/
CC(C)C[C@H](NC(=O)OC(C)(C)C)c1nnc(SCc2ccccc2)o1,-6.9*,-6.9
